Experimental data reported in ChEMBL document CHEMBL1201862, “PubChem BioAssay data set” (2004).
The campaign covered roughly 42,000 sequences. About 2,900 (6.9%) were called active. No stated cut-off is given here; in the data, active = GI50 up to about 1.1 µM and inactive = higher. The sample as a whole holds a higher share of actives than the screen did. Results with a measured potency or affinity are listed apart.

These substances were tested on T47D.
“[Bis(aminomethyl)tetramethylenesilane]dichloropaltinum(II), CHEMBL2146205” gave a GI50 of 5 µM.
For “[Bis(aminomethyl)pentamethylenesilane]dichloropaltinum(II), CHEMBL2146202”, the GI50 was 1.34 µM.
Substance “[Bis(aminomethyl)tetramethylenesilane]tetrachloropaltinum(IV), CHEMBL2146189” has a GI50 of 0.184 µM.
Substance “[Bis(aminomethyl)dimethylsilane]tetrachloroplatinum(IV), CHEMBL2146190” has a GI50 of 14.6 µM.
For “[Bis(aminomethyl)pentamethylenesilane]tetrachloropaltinum(IV), CHEMBL2146204”, the GI50 was 2.18 µM.
CISPLATIN, CHEMBL11359 was tested, and the GI50 was 14 µM.
